# From PubChem BioAssay AID1159580 (chemical genetic matrix, 2015)
# Among all 5,500 compounds or so, about 2,000 (36%) were called active. Not shown: some 18% with an inconclusive outcome. Some of the results follow. Unmarked numbers belong to inactive results. Cut-off read from the data, not from the text of the source: active = normalized growth mostly below about 0.91 (no sharp cut-off); inconclusive = no clear call, values can overlap the other calls; inactive = mostly above about 0.92.
# Assay: chemical genetic growth profiling, strain panel (AID 1159580);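 note: tested at 20 µM; growth read once vehicle control cultures reached saturation at 30 °C; 1 = growth at the plate median or of vehicle wells; lower values mean less growth of the strain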
# Settings: growth OD
# [1] = S. cerevisiae deletion strains, locus YDR150W, strain NUM1, hits give low values
# [2] = S. cerevisiae deletion strains, locus YPL055C, strain LGE1, hits give low values
# [3] = S. cerevisiae deletion strains, locus YDL101C, strain DUN1, hits give low values
# [4] = S. cerevisiae deletion strains, locus YHR030C, strain SLT2, hits give low values
smiles,measurement,setting,value
CC(=O)Oc1cc(C(C)C)c(OCCN(C)C)cc1C,normalized growth,"S. cerevisiae deletion strains, locus YAL040C, strain CLN3, hits give low values",1.01
same,normalized growth,"S. cerevisiae deletion strains, locus YCL061C, strain MRC1 (second series), hits give low values",1.01
same,normalized growth,[1],1
same,normalized growth,"S. cerevisiae deletion strains, locus YDR363W, strain ESC2, hits give low values",1.01
same,normalized growth,"S. cerevisiae deletion strains, locus YER002W, strain NOP16, hits give low values",1.03
same,normalized growth,"S. cerevisiae deletion strains, locus YNL175C, strain NOP13, hits give low values",1.01
same,normalized growth,"S. cerevisiae deletion strains, locus YNL197C, strain WHI3, hits give low values",1.01
same,normalized growth,"S. cerevisiae deletion strains, locus YNL224C, strain SQS1, hits give low values",1
same,normalized growth,"S. cerevisiae deletion strains, locus YOR083W, strain WHI5 (second series), hits give low values",1.01
same,normalized growth,[2],1.01
CCn1nc(C)cc1-c1nnc(Sc2ncc([N+](=O)[O-])s2)n1C,normalized growth,"S. cerevisiae deletion strains, locus YAR019C, strain CDC15, hits give low values",0.964
same,normalized growth,"S. cerevisiae deletion strains, locus YBL105C, strain PKC1, hits give low values",0.968
same,normalized growth,"S. cerevisiae deletion strains, locus YBR135W, strain CKS1, hits give low values",0.967
same,normalized growth,"S. cerevisiae deletion strains, locus YBR136W, strain MEC1, hits give low values",0.962
same,normalized growth,"S. cerevisiae deletion strains, locus YBR160W, strain CDC28, hits give low values",0.956
same,normalized growth,"S. cerevisiae deletion strains, locus YDL017W, strain CDC7, hits give low values",0.974
same,normalized growth,"S. cerevisiae deletion strains, locus YDL028C, strain MPS1, hits give low values",0.961
same,normalized growth,[3],0.983
same,normalized growth,"S. cerevisiae deletion strains, locus YDL108W, strain KIN28, hits give low values",0.945
same,normalized growth,"S. cerevisiae deletion strains, locus YDL132W, strain cdc53, hits give low values",0.966
same,normalized growth,"S. cerevisiae deletion strains, locus YDL214C, strain PRR2, hits give low values",0.981
same,normalized growth,"S. cerevisiae deletion strains, locus YDR052C, strain DBF4, hits give low values",0.988
same,normalized growth,"S. cerevisiae deletion strains, locus YDR054C, strain cdc34, hits give low values",0.975
same,normalized growth,"S. cerevisiae deletion strains, locus YDR226W, strain ADK1, hits give low values",0.959
same,normalized growth,"S. cerevisiae deletion strains, locus YDR477W, strain SNF1, hits give low values",0.95
same,normalized growth,"S. cerevisiae deletion strains, locus YER123W, strain YCK3, hits give low values",0.93
same,normalized growth,"S. cerevisiae deletion strains, locus YER133W, strain GLC7, hits give low values",0.995
same,normalized growth,"S. cerevisiae deletion strains, locus YFL009W, strain cdc4, hits give low values",0.958
same,normalized growth,"S. cerevisiae deletion strains, locus YFL029C, strain CAK1, hits give low values",0.954
same,normalized growth,"S. cerevisiae deletion strains, locus YFR003C, strain YPI1, hits give low values",0.971
same,normalized growth,"S. cerevisiae deletion strains, locus YFR019W, strain FAB1, hits give low values",0.974
same,normalized growth,"S. cerevisiae deletion strains, locus YFR028C, strain CDC14, hits give low values",0.968
same,normalized growth,"S. cerevisiae deletion strains, locus YGR040W, strain KSS1, hits give low values",0.954
same,normalized growth,"S. cerevisiae deletion strains, locus YGR052W, strain FMP48, hits give low values",1.02
same,normalized growth,"S. cerevisiae deletion strains, locus YGR092W, strain DBF2, hits give low values",0.92
same,normalized growth,[4],1.03
same,normalized growth,"S. cerevisiae deletion strains, locus YHR079C, strain IRE1, hits give low values",0.963
same,normalized growth,"S. cerevisiae deletion strains, locus YHR082C, strain KSP1, hits give low values",1.01
same,normalized growth,"S. cerevisiae deletion strains, locus YHR205W, strain SCH9, hits give low values",0.956
same,normalized growth,"S. cerevisiae deletion strains, locus YIL147C, strain SLN1, hits give low values",0.967
same,normalized growth,"S. cerevisiae deletion strains, locus YJL095W, strain BCK1, hits give low values",0.933
same,normalized growth,"S. cerevisiae deletion strains, locus YJL128C, strain PBS2, hits give low values",0.94
same,normalized growth,"S. cerevisiae deletion strains, locus YJL157C, strain FAR1, hits give low values",0.957
same,normalized growth,"S. cerevisiae deletion strains, locus YJR016C, strain ILV3, hits give low values",0.967
same,normalized growth,"S. cerevisiae deletion strains, locus YJR066W, strain TOR1 (second series), hits give low values",0.971
same,normalized growth,"S. cerevisiae deletion strains, locus YJR066W, strain TOR1, hits give low values",0.921
same,normalized growth,"S. cerevisiae deletion strains, locus YKL048C, strain ELM1, hits give low values",0.99
same,normalized growth,"S. cerevisiae deletion strains, locus YKL067W, strain YNK1, hits give low values",1
same,normalized growth,"S. cerevisiae deletion strains, locus YKL101W, strain HSL1, hits give low values",0.985
same,normalized growth,"S. cerevisiae deletion strains, locus YKL193C, strain SDS22, hits give low values",0.962
same,normalized growth,"S. cerevisiae deletion strains, locus YKL203C, strain TOR2, hits give low values",1.07
same,normalized growth,"S. cerevisiae deletion strains, locus YLR113W, strain HOG1, hits give low values",0.971
same,normalized growth,"S. cerevisiae deletion strains, locus YLR133W, strain CKI1, hits give low values",0.958
same,normalized growth,"S. cerevisiae deletion strains, locus YLR403W, strain SFP1, hits give low values",0.959
same,normalized growth,"S. cerevisiae deletion strains, locus YML070W, strain DAK1, hits give low values",0.959
same,normalized growth,"S. cerevisiae deletion strains, locus YMR001C, strain CDC5, hits give low values",0.961
same,normalized growth,"S. cerevisiae deletion strains, locus YMR205C, strain PFK2 (second series), hits give low values",0.996
same,normalized growth,"S. cerevisiae deletion strains, locus YMR277W, strain FCP1, hits give low values",0.95
same,normalized growth,"S. cerevisiae deletion strains, locus YNL006W, strain LST8, hits give low values",0.967
same,normalized growth,"S. cerevisiae deletion strains, locus YNL020C, strain ARK1, hits give low values",0.968
same,normalized growth,"S. cerevisiae deletion strains, locus YNL161W, strain CBK1, hits give low values",0.975
same,normalized growth,"S. cerevisiae deletion strains, locus YNL183C, strain NPR1, hits give low values",1.04
same,normalized growth,"S. cerevisiae deletion strains, locus YNL207W, strain RIO2, hits give low values",0.985
same,normalized growth,"S. cerevisiae deletion strains, locus YNL222W, strain SSU72, hits give low values",0.951
same,normalized growth,"S. cerevisiae deletion strains, locus YNL307C, strain MCK1 (second series), hits give low values",0.945
same,normalized growth,"S. cerevisiae deletion strains, locus YOL078W, strain AVO1, hits give low values",0.965
same,normalized growth,"S. cerevisiae deletion strains, locus YOL136C, strain PFK27, hits give low values",0.955
same,normalized growth,"S. cerevisiae deletion strains, locus YOR061W, strain CKA2, hits give low values",0.98
same,normalized growth,"S. cerevisiae deletion strains, locus YOR119C, strain RIO1, hits give low values",1.05
same,normalized growth,"S. cerevisiae deletion strains, locus YOR231W, strain MKK1, hits give low values",0.927
same,normalized growth,"S. cerevisiae deletion strains, locus YOR329C, strain SCD5, hits give low values",0.975
same,normalized growth,"S. cerevisiae deletion strains, locus YPL031C, strain PHO85, hits give low values",0.968
same,normalized growth,"S. cerevisiae deletion strains, locus YPL153C, strain RAD53, hits give low values",0.96
same,normalized growth,"S. cerevisiae deletion strains, locus YPL204W, strain HRR25, hits give low values",0.965
same,normalized growth,"S. cerevisiae deletion strains, locus YPL209C, strain IPL1, hits give low values",0.974
same,normalized growth,"S. cerevisiae deletion strains, locus YPL256C, strain CLN2, hits give low values",0.984
same,normalized growth,"S. cerevisiae deletion strains, locus YPR025C, strain CCL1, hits give low values",0.965
same,normalized growth,"S. cerevisiae deletion strains, locus YPR106W, strain ISR1, hits give low values",0.96
same,normalized growth,"S. cerevisiae deletion strains, locus YPR111W, strain DBF20, hits give low values",0.978
same,normalized growth,"S. cerevisiae deletion strains, strain NNK1, hits give low values",0.984
same,normalized growth,"S. cerevisiae deletion strains, strain TSCII, hits give low values",0.963
C=CCn1c(Sc2ncc([N+](=O)[O-])s2)n[nH]c1=O,normalized growth,"S. cerevisiae deletion strains, locus YAL013W, strain DEP1, hits give low values",0.926 (active)
same,normalized growth,"S. cerevisiae deletion strains, locus YBR229C, strain ROT2, hits give low values",0.913 (active)
same,normalized growth,[3],0.932
same,normalized growth,[1],0.929
same,normalized growth,"S. cerevisiae deletion strains, locus YEL061C, strain CIN8, hits give low values",0.858 (active)
same,normalized growth,"S. cerevisiae deletion strains, locus YGR078C, strain PAC10, hits give low values",0.944
same,normalized growth,"S. cerevisiae deletion strains, locus YGR229C, strain SMI1, hits give low values",0.984
same,normalized growth,[4],0.775
same,normalized growth,"S. cerevisiae deletion strains, locus YHR087W, strain rtc3, hits give low values",0.968
same,normalized growth,"S. cerevisiae deletion strains, locus YJL187C, strain SWE1, hits give low values",0.948
same,normalized growth,"S. cerevisiae deletion strains, locus YJR043C, strain POL32, hits give low values",0.968
same,normalized growth,"S. cerevisiae deletion strains, locus YJR075W, strain HOC1, hits give low values",1
same,normalized growth,"S. cerevisiae deletion strains, locus YLR039C, strain RIC1, hits give low values",0.8
same,normalized growth,"S. cerevisiae deletion strains, locus YLR058C, strain SHM2 (second series), hits give low values",0.962
same,normalized growth,"S. cerevisiae deletion strains, locus YLR085C, strain ARP6, hits give low values",0.359 (active)
same,normalized growth,"S. cerevisiae deletion strains, locus YLR262C, strain YPT6, hits give low values",0.992
same,normalized growth,"S. cerevisiae deletion strains, locus YML094W, strain GIM5, hits give low values",0.813 (active)
same,normalized growth,"S. cerevisiae deletion strains, locus YMR219W, strain ESC1, hits give low values",0.975
same,normalized growth,"S. cerevisiae deletion strains, locus YMR263W, strain SAP30, hits give low values",0.938
same,normalized growth,"S. cerevisiae deletion strains, locus YMR307W, strain GAS1, hits give low values",0.973
same,normalized growth,"S. cerevisiae deletion strains, locus YNL153C, strain GIM3, hits give low values",0.815 (active)
same,normalized growth,"S. cerevisiae deletion strains, locus YNL298W, strain CLA4 (second series), hits give low values",0.675 (active)
same,normalized growth,"S. cerevisiae deletion strains, locus YNL322C, strain KRE1, hits give low values",0.996
same,normalized growth,"S. cerevisiae deletion strains, locus YNR030W, strain Alg12, hits give low values",0.833 (active)
same,normalized growth,"S. cerevisiae deletion strains, locus YOL006C, strain TOP1, hits give low values",0.219 (active)
same,normalized growth,[2],0.829
same,normalized growth,"S. cerevisiae deletion strains, locus YPL241C, strain CIN2, hits give low values",0.582 (active)
same,normalized growth,"S. cerevisiae deletion strains, locus YPR135W, strain CTF4, hits give low values",0.488 (active)
same,normalized growth,"S. cerevisiae strains, strain wild type, hits give low values",0.893 (active)
